The record followed here is PubChem BioAssay (Tox21).

Test [1] can be described thus: Caspase-3/7 induction in CHO-K1 cells by small molecules, qHTS assay (AID 1346980). Also: nearly all actives have a fitted effect of over 15% in size. Also: potency is read from the fitted curve at half-maximal effect. The method in brief:
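Luminescent Caspase-Glo 3/7 read (30min, room temperature) quantified apoptosis induction. Cells were wild-type CHO-K1, treated with compound for 17hr at 37 C and 5% CO2.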
Background: Quantitative high-throughput screening tests each substance at several concentrations.

A short description of test [2]: Caspase-3/7 induction in HepG2 cells by small molecules, qHTS cell viability counter screen (AID 1346981). Also: series mostly up to about 92 µM; nearly all actives have a fitted effect of over 30% in size. In outline:
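HepG2, WT, 2,000 cells/well; 5 hr pre-incubation 37 C/5% CO2; compound pin-transferred from DMSO; 16 hr exposure; CellTiter-Fluor, 1 hr; fluorescence read.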

The target in test [3] is Nuclear receptor subfamily 1 group I member 2 (Homo sapiens) (UniProt O75469). Kind of test: Human pregnane X receptor (PXR) small molecule agonists, qHTS assay (AID 1346982). Also: nearly all actives have a fitted effect of over 35% in size. Also: potency is read from the fitted curve at half-maximal effect. In outline:
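Luciferase signal from ONE-Glo (30 min, room temperature) measured activation of hPXR-driven CYP3A4 reporter expression in PXR-Luc HepG2 cells treated with compounds for 24 hr at 37 C.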

The target of test [4] is Acetylcholinesterase (Homo sapiens) (UniProt P22303). The test is described as follows: Acetylcholinesterase (AChE) small molecule antagonists: colormetric cell-based qHTS assay (AID 1347395; calls by dose curve; also: nearly all actives have a fitted effect of over 30% in size). The method in brief: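 Colorimetric read-out: DTNB detects thiocholine released when cellular AChE in SH-SY5Y cells hydrolyses acetylthiocholine. Cells attached overnight, received compound for 30 min at 37 C, then substrate mix for 90 min at 37 C.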
Acetylcholinesterase (Homo sapiens), sequence (P22303 whole entry, looked up): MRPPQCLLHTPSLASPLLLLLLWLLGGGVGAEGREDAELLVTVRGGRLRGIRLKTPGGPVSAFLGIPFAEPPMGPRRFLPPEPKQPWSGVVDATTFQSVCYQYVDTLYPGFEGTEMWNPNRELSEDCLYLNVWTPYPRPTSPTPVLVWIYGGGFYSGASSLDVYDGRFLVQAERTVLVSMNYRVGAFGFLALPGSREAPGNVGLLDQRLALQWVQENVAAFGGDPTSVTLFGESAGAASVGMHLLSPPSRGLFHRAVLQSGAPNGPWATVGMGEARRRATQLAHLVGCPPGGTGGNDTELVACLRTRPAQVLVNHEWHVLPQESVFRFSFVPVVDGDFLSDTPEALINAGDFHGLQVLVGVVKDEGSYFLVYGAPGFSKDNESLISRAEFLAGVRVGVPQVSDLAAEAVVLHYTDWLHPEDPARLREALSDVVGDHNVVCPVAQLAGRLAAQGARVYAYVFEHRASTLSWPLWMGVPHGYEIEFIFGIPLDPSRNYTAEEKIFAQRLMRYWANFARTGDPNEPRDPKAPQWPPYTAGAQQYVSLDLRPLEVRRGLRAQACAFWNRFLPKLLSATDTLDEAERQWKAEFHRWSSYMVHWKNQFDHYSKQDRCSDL

For test [5] the target is unchanged. The test is described as follows: Acetylcholinesterase (AChE) small molecule antagonists: enzyme-based qHTS assay (AID 1347397; calls by dose curve; also: nearly all actives have a fitted effect of over 55% in size). As to conditions: Potency: AChE enzyme activity inhibition. The method in brief: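 Absorbance-based detection of thiocholine with DTNB served as the read-out. Recombinant human AChE was exposed to compound for 30 min at RT before a 10 min RT incubation with acetylthiocholine.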

Test [6] shares this target. Kind of test: Acetylcholinesterase (AChE) small molecule antagonists: fluorescence cell-based qHTS assay (AID 1347398; calls by dose curve; also: nearly all actives have a fitted effect of over 50% in size). As to conditions: Potency: AChE activity. The method in brief:
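Fluorimetric cell-based assay: intact SH-SY5Y cells, 30 min compound preincubation at 37 C, acetylthiocholine substrate with thiol probe Thiolite Green, 40 min RT development, fluorescence 490/520 nm.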

Test [7] has the same target. Kind of test: Acetylcholinesterase (AChE) small molecule antagonists: enzyme-based qHTS assay with human liver microsomes (AID 1347399; calls by dose curve; also: nearly all actives have a fitted effect of over 60% in size). As to conditions: Potency: qHTS inhibition. In outline:
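Recombinant human AChE (50 mU/mL in the enzyme mix) and human liver microsomes (0.25 mg/mL final) were preincubated with compound and NADPH (0.25 mg/mL final) for 30 min at 37 C. Acetylthiocholine/DTNB was then added; thiocholine was read colorimetrically after 10 min at room temperature.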

The target of test [8] is Cytochrome P450 2D6 (Homo sapiens) (UniProt P10635). Kind of test: Cytochrome P450 Family 2 Subfamily D Member 6 (CYP2D6) small molecule antagonists: luciferase reporter qHTS assay (AID 1671196). Also: nearly all actives have a fitted effect of over 50% in size. Also: potency is read from the fitted curve at half-maximal effect. In outline:
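Read-out is luminescence from luciferin formed by CYP2D6 turnover of a proluciferin substrate, recorded as relative luminescence units. Reactions ran 1 h at room temperature after NADPH regeneration solution was added.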
(Reporter assays use an easily measured gene product as a stand-in for the process of interest.)

The target of test [9] is Cytochrome P450 2C19 (Homo sapiens) (UniProt P33261). The test is described as follows: Cytochrome P450 Family 2 Subfamily C Member 19 (CYP2C19) small molecule antagonists: luciferase reporter qHTS assay (AID 1671197). Also: nearly all actives have a fitted effect of over 65% in size. Also: potency is read from the fitted curve at half-maximal effect. The method in brief: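 Quantitative high-throughput screen of the Tox21 library using CYP2C19 with proluciferin substrate. Reaction: NADPH regeneration, 37C, 1 h, after 10 min compound preincubation at room temperature. Readout: luminescence.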
Cytochrome P450 2C19 (Homo sapiens), sequence (P33261 whole entry, looked up): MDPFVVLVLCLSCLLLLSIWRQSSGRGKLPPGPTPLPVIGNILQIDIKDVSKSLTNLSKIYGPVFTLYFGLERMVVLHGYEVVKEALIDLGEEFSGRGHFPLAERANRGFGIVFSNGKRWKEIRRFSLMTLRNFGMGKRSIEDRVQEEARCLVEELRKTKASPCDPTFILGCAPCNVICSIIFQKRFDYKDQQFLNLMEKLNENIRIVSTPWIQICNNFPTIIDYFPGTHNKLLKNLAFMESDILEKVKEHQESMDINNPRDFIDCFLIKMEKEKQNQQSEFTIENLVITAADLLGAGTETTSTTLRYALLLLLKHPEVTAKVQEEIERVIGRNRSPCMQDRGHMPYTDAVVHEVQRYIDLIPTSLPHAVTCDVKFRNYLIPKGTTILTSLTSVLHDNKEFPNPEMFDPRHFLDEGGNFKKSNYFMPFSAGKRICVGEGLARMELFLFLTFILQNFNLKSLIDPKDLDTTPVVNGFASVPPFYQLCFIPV

Test [10] concerns the target Cytochrome P450 1A2 (Homo sapiens) (UniProt P05177). Kind of test: Cytochrome P450 Family 1 Subfamily A Member 2 (CYP1A2) small molecule antagonists: luciferase reporter qHTS assay (AID 1671199). Also: nearly all actives have a fitted effect of over 50% in size. Also: potency is read from the fitted curve at half-maximal effect. The method in brief:
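P450-Glo CYP1A2, 1536-well qHTS: enzyme/proluciferin substrate + cpd (DMSO), 10 min RT; NADPH regen, 1 h RT; detection reagent, 20 min; luminescence, RLU.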

Test [11] deals with Voltage-gated inwardly rectifying potassium channel KCNH2 (Homo sapiens) (UniProt Q12809). The test is described as follows: Human Ether-a-go-go-Related Gene (hERG) channel small molecule antagonists: fluorescence cell-based qHTS assay (AID 1671200). Also: nearly all actives have a fitted effect of over 50% in size. Also: potency is read from the fitted curve at half-maximal effect. In outline:
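Channel function was assessed by thallium flux. Cells seeded the previous day and kept at 37 C took up FluxOR II dye over 1 h in the dark at room temperature, then sat another 10 min before stimulation.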
Background: hERG is a cardiac potassium channel; its block is linked to QT prolongation.

Test [12] addresses Cytochrome P450 3A4 (Homo sapiens) (UniProt P08684). The test is described as follows: Cytochrome P450 Family 3 Subfamily A Member 4 (CYP3A4) small molecule antagonists: luciferase reporter qHTS assay (AID 1671201). In outline:
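Compounds in DMSO were pin-transferred onto CYP3A4 enzyme-substrate mix and held 10 min at room temperature. NADPH regenerating solution started the reaction for 1 h; luciferin detection reagent stopped it, and luminescence was read after 20 min.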

Test [13] can be described thus: Caspase-3/7 induction in CHO-K1 cells by small molecules, qHTS cell viability counter screen (AID 1346979). Also: nearly all actives have a fitted effect of over 35% in size. In outline: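 Cells (CHO-K1, wild type) are plated at 1,500 per well and incubated 5hr. Test compounds in DMSO are then pinned in, followed by 16hr at 37C and 5% CO2. Viability is read by CellTiter-Fluor fluorescence after 1hr.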
Test [14] concerns the target Cytochrome P450 2C9 (Homo sapiens) (UniProt P11712). Kind of test: Cytochrome P450 Family 2 Subfamily C Member 9 (CYP2C9) small molecule antagonists: luciferase reporter qHTS assay (AID 1671198). Also: nearly all actives have a fitted effect of over 50% in size. Also: potency is read from the fitted curve at half-maximal effect. The method in brief:
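Enzyme-substrate mix preincubated with compound 10 min at room temperature; reaction started with NADPH regeneration solution, 1 h 37C. Luminescent luciferin product read after 20 min detection reagent.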

In test [15] the target is Nuclear receptor subfamily 1 group I member 2 (Rattus norvegicus) (UniProt Q9R1A7). The test is described as follows: Rat pregnane X receptor (rPXR) activation by small molecules, qHTS assay (AID 1346983). Also: nearly all actives have a fitted effect of over 20% in size. As to conditions: rPXR luciferase reporter cells, One-Glo luminescence, 24 h; stronger effect = higher value. In outline:
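Luminescent readout (One-Glo luciferase, 30 min room temperature) followed 24 hr compound treatment at 37 C of rPXR cells plated 2,000 per well and preincubated 5hr; qHTS format with compounds delivered in DMSO.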

Test [16] addresses Nuclear receptor subfamily 1 group I member 2 (Homo sapiens) (UniProt O75469). The test is described as follows: CYP3A4 induction through human pregnane X receptor (PXR) by small molecules, qHTS assay (AID 1346984). Also: nearly all actives have a fitted effect of over 40% in size. In outline:
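Luminescence readout: luciferase signal after One-Glo (30 min, room temperature), following 3 h at 37C with 3uM final Luciferin-IPA P450 substrate. Cells were DPX-2 (HepG2, PXR/CYP3A4-luc co-transfected) dosed for 24 h.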

For test [17] the target is unchanged. Kind of test: Human pregnane X receptor (PXR) activation by small molecules, qHTS assay (AID 1346985). Also: nearly all actives have a fitted effect of over 40% in size. The method in brief: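 DPX-2 cells (HepG2 co-transfected with a PXR response element and a CYP3A4-promoter luciferase construct) were seeded at 2,000 per well, rested 5 hr at 37C, then exposed to DMSO-dissolved compounds for 24 hr. Activation was read as luciferase luminescence.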

Molecules are shown by their SMILES. “And” between values parts separate entries of the source, which are not always exact repeats. Identical values can stand only once. Results filed as inconclusive are left out. A structure can be active in one record and inactive in another. The source made the active and inactive calls. Unless noted, calls follow the shape of the dose curve; as a rule, active = well fitted curve in the direction sought with a large enough effect in the repeat runs; inconclusive = weak or mixed curves; inactive = no such curve, though single readings can be large; an effect the other way counts as inactive or inconclusive.
% is scaled to controls: 0 for no effect and ±100 for the full control effect.

Cytochrome P450 1A2 (Homo sapiens), sequence (P05177 whole entry, looked up): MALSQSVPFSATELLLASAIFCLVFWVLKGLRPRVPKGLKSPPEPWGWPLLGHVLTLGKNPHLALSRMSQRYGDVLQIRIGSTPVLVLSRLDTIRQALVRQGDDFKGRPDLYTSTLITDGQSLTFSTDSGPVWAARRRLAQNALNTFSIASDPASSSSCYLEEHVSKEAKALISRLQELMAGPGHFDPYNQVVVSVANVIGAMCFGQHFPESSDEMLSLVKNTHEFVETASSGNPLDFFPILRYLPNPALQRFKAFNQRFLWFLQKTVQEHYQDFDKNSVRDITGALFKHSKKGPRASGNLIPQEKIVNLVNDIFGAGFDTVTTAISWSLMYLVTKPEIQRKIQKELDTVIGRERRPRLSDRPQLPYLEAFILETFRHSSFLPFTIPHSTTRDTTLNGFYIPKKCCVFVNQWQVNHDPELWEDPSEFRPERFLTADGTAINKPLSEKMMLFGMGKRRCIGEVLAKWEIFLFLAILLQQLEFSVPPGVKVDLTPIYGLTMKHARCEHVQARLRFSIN
Cytochrome P450 2D6 (Homo sapiens), sequence (P10635 whole entry, looked up): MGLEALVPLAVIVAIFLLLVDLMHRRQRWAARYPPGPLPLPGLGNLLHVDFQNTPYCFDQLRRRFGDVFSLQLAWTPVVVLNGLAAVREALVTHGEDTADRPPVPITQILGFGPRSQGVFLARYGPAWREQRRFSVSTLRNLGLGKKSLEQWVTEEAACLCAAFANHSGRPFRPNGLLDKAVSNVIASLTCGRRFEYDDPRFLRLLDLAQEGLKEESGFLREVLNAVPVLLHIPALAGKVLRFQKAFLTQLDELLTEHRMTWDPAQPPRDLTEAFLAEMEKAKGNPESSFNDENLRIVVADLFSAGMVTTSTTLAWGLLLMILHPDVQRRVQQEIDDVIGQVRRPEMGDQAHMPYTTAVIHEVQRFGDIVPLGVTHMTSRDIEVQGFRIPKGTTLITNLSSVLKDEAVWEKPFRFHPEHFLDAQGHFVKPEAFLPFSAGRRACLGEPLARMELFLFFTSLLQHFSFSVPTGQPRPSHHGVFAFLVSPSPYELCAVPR
Nuclear receptor subfamily 1 group I member 2 (Homo sapiens), sequence (O75469 whole entry, looked up): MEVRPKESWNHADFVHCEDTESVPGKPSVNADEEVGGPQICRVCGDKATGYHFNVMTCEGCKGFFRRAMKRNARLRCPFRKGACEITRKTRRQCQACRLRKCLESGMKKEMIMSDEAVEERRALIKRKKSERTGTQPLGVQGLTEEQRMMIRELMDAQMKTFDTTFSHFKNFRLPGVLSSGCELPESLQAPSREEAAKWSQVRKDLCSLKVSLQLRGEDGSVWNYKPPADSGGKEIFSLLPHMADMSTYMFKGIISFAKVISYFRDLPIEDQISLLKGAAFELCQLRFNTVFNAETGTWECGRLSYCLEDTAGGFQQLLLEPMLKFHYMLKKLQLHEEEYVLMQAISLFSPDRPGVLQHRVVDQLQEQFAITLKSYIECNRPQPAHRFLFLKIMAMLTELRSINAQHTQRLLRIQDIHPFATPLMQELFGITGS
Cytochrome P450 3A4 (Homo sapiens), sequence (P08684 whole entry, looked up): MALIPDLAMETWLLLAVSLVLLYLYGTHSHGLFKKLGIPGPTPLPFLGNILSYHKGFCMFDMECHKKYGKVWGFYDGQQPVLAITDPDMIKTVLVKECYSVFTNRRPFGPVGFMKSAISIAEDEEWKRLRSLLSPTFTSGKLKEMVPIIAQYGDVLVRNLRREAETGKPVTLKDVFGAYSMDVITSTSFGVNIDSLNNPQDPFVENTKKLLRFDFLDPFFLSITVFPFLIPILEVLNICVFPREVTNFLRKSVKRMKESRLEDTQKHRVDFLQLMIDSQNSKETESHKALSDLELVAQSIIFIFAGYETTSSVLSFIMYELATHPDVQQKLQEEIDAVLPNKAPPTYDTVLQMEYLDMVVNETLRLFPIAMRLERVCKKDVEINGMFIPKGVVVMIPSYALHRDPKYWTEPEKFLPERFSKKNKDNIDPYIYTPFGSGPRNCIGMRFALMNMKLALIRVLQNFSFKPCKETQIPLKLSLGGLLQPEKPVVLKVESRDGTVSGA
Cytochrome P450 2C9 (Homo sapiens), sequence (P11712 whole entry, looked up): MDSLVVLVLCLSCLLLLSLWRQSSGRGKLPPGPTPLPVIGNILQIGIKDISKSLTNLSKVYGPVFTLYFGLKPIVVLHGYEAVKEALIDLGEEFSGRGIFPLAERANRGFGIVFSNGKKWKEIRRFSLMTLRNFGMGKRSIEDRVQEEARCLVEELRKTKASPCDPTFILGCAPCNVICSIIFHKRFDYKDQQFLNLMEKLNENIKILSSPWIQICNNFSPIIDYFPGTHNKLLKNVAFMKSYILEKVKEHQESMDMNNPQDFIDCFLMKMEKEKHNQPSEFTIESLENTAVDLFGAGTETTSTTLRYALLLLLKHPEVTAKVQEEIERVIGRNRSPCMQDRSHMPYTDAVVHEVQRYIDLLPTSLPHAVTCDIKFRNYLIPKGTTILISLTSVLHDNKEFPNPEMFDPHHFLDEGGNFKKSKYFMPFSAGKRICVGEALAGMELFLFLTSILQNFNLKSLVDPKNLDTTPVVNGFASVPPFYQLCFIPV
Voltage-gated inwardly rectifying potassium channel KCNH2 (Homo sapiens), sequence (Q12809 whole entry, looked up): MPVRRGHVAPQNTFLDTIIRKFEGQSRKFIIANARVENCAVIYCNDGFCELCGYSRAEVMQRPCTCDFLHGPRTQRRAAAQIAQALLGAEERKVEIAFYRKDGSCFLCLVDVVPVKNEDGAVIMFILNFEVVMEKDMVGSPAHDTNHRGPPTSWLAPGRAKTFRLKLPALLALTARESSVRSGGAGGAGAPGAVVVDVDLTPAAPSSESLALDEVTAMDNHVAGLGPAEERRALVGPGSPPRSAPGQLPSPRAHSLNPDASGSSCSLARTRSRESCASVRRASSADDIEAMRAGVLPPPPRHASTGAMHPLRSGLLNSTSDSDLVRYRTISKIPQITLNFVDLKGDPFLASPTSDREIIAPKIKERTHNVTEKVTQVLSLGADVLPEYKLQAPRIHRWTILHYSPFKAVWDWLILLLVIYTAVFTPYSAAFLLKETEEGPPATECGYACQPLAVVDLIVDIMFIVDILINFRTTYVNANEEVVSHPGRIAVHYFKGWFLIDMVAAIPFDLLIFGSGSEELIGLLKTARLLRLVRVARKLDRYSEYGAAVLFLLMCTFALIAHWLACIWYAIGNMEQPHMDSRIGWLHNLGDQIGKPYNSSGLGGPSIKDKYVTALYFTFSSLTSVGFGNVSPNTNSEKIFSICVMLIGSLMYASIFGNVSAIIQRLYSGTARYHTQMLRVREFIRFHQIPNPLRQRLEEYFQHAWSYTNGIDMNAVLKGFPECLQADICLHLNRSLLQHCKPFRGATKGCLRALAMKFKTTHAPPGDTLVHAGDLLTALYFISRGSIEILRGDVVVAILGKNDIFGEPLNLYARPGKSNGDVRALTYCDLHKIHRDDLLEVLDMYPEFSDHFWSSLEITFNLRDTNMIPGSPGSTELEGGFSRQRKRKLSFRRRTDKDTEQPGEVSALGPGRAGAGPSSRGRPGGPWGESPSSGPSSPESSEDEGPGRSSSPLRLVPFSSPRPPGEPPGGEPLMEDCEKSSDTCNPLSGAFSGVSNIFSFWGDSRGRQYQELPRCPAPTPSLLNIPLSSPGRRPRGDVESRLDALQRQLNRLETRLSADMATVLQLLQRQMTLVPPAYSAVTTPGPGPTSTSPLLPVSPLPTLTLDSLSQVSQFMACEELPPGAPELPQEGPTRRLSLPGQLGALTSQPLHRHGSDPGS

For `Oc1c(Cl)c(Cl)c(Cl)c(Cl)c1Cl`, the Potency entry in test [1], in test [2], in [4], in [5], in test [6] and in [7] was “inactive” in each case. The Potency entry in test [11] and in [12] was “inactive” in each case. The Potency in test [3] was 59.9 µM (active) and 54.5 µM (active); in test [8] it was “inactive and 796 nM (active)”; in test [9], 34.9 µM (active) and 15.9 µM (active) and inactive; in test [10], 62 µM (active) and 35.5 µM (active) and 79.6 µM (active).
With `O=S(=O)(Oc1ccc(Cl)cc1)c1ccc(Cl)cc1`, the Potency result in test [13], in test [1], in [2], in test [4], in test [5] and in test [6] was “inactive” throughout. Also, the Potency entry in [7] and in test [12] was “inactive” in each case. Besides, the Potency was 55.2 µM (active) and 30.6 µM (active) in test [3]; 16.1 µM (active) and 28.3 µM (active) in test [8]; 114 nM (active) and 126 nM (active) in test [9]; 32.1 µM (active) and 25.2 µM (active) in test [14]; 2.87 µM (active) and 4.48 µM (active) in test [10]; 24.5 µM (active) in test [11].
Take `NNC(=S)NN`: the Potency is 56 µM (active) and inactive in test [1]; 65 µM (active) in [8]; 32.6 µM (active) and 39.9 µM (active) in test [9]; 65 µM (active) in test [14]; 41 µM (active) and 31.7 µM (active) in [10]. For the same compound, the Potency result in test [3], in test [4], in test [5], in test [6], in [7] and in [11] was “inactive” throughout.
In the case of `CCCCCCCCOC(=O)c1ccccc1C(=O)OCCCCCCCC`, the Potency result in test [1], in test [2], in [5], in test [6], in test [7] and in test [8] was “inactive” in each case. In addition, in [11], the Potency entry is “inactive”. Moreover, the Potency in test [3] was 68.4 µM (active) and inactive; in [9], 50.1 µM (active) and inactive; in test [14], 14.2 µM (active). For the same compound, the max activation in test [15] was -0.303% (inactive). The compound was called inactive in [16] and in test [17].
Consider `CC(C)C(=O)OCC(C)(C)C(OC(=O)C(C)C)C(C)C` (centres undefined), for which the Potency entry in test [13], in test [1], in test [2], in test [3], in test [5] and in [6] was “inactive” in each case. The Potency entry in test [7], in test [9], in test [14], in test [10], in test [11] and in test [12] was “inactive” each time. For the same compound, the Potency in [8] was 32 µM (active) and inactive.
In the case of `CC(C)NC(C)C`, the Potency result in [1], in test [2], in [3], in test [4], in [5] and in [6] was “inactive” throughout. Besides, the Potency entry in test [7], in test [8], in [9], in test [14], in test [10] and in [11] was “inactive” in each case. Further, the max activation in test [15] is -0.504% (inactive). Also, the call in [16] and in test [17] was inactive.
As to `O=C(O)C(F)(F)C(F)(F)C(F)(F)C(F)(F)C(F)(F)C(F)(F)C(F)(F)F`, the Potency entry in test [1], in [2], in test [3], in test [5], in test [6] and in test [7] was “inactive” throughout. Further, the Potency entry in test [8], in test [10] and in [11] was “inactive” throughout. Moreover, the Potency in test [9] is 79.6 µM (active) and inactive; in test [14], 1.78 µM (active) and 2.51 µM (active).
